In PubChem BioAssay (EPA / NIEHS):
Results filed as inconclusive are left out. Calls of active or inactive are those of the source. Rule for the calls, unless noted: active = hit-call score of the fitted dose curve at least 0.9, where 1 is the maximum; inactive = score below 0.9.

Experiments:
[1] = target: Paired box protein Pax-6 (Homo sapiens) (UniProt P26367); experiment: ATG_Pax6_CIS: Attagene CIS-FACTORIAL HepG2 Assay for human Paired Box 6 (PAX6) (AID 2282956); conditions: HepG2 CIS-FACTORIAL PAX6 reporter transcription, RNA readout; actives raise or lower the signal
Summary of the method: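 Readout: reporter transcript fluorescence after RT-PCR and capillary electrophoresis. Cells: HepG2, transiently transfected with cis-regulated MRTUs. Exposure 24 h. Gain or loss of signal fitted bidirectionally relative to DMSO.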

[2] = ATG_PXRE_CIS: Attagene CIS-FACTORIAL HepG2 Assay for human Pregnane X Receptor Element (PXRE) (AID 2282957); conditions: HepG2 Attagene CIS-FACTORIAL PXRE reporter, mRNA; actives raise or lower the signal
Summary of the method: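 Fluorescent capillary electrophoresis of amplified reporter cDNA gave the signal, collected 24 h after dosing HepG2 cells that held transfected cis-element reporter constructs.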

[3] = ATG_PPRE_CIS: Attagene CIS-FACTORIAL HepG2 Assay for human Peroxisome Proliferator-activated Response Element (PPRE) (AID 2282958); conditions: HepG2 PPRE cis-element reporter, Attagene transcription factor profiling; actives raise or lower the signal
Summary of the method: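 DMSO served as negative control and baseline for bidirectional curve fitting. Signal came from PPRE-regulated reporter mRNA in HepG2 cells, measured 24 h post-dosing by RT-PCR, 6-FAM primer extension and capillary electrophoresis.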

[4] = ATG_RORE_CIS: Attagene CIS-FACTORIAL HepG2 Assay for human RAR-related Orphan Receptor Element (RORE) (AID 2282959); conditions: HepG2 Attagene cis-factorial RORE reporter, mRNA; actives raise or lower the signal
Summary of the method: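 Transfect HepG2 with MRTUs; treat 24 h; extract RNA; RT with oligo(dT); PCR with reporter-specific primers; 6-FAM primer extension; HpaI digest 2 h at 37 C; capillary electrophoresis. Fit vs DMSO, bidirectional.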

[5] = ATG_Sox_CIS: Attagene CIS-FACTORIAL HepG2 Assay for human SRY-box transcription factor (SOX) (AID 2282960); conditions: HepG2 Attagene cis-factorial SOX reporter, mRNA; actives raise or lower the signal
Summary of the method: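 Fluorescence-labelled cDNA fragments from reporter transcripts, sized by CE, give the signal. Cells: HepG2, transiently transfected with cis-regulated reporter units. Exposure 24 h; DMSO negative control; bidirectional curve fitting.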

[6] = target: Transcription factor Sp1 (Homo sapiens) (UniProt P08047); experiment: ATG_Sp1_CIS: Attagene CIS-FACTORIAL HepG2 Assay for human Specificity Protein 1 (Sp1) (AID 2282961); conditions: HepG2 Sp1 cis-reporter transcription, actives raise or lower the signal
Summary of the method: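 Chemicals are dosed onto HepG2 cells transfected with multiple cis-promoter reporter constructs, and after 24 h reporter RNA is reverse-transcribed, PCR-amplified and resolved by capillary electrophoresis for fluorescence quantitation; activity is scored up or down against DMSO.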

[7] = ATG_SREBP_CIS: Attagene CIS-FACTORIAL HepG2 Assay for human Sterol Regulatory Element Binding (SREBP) (AID 2282962); conditions: HepG2 Attagene cis-factorial SREBP reporter, mRNA; actives raise or lower the signal
Summary of the method: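 Readout: fluorescent reporter-transcript peaks resolved by capillary electrophoresis after RT-PCR. Cells were human HepG2 carrying transfected cis-promoter reporter constructs, dosed for 24 h. Gain or loss of signal was fitted against DMSO controls.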

[8] = target: Signal transducer and activator of transcription 3 (Homo sapiens) (UniProt P40763); experiment: ATG_STAT3_CIS: Attagene CIS-FACTORIAL HepG2 Assay for human Signal Transducer and Activator of Transcription 3 (STAT3) (AID 2282963); conditions: HepG2, Attagene cis-factorial STAT3 reporter transcription; actives raise or lower the signal
Summary of the method: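 HepG2, MRTU-transfected, 24 h dosing. RNA → RT → PCR → FAM label → HpaI → CE. Bidirectional fit vs DMSO.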

[9] = ATG_TCF_b_cat_CIS: Attagene CIS-FACTORIAL HepG2 Assay for human T-Cell-Factor with beta-catenin (TCF/b-cat) (AID 2282965); conditions: HepG2 TCF/beta-catenin cis-reporter transcription, actives raise or lower the signal
Summary of the method: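 Using capillary electrophoresis as the read-out, labelled reporter cDNA fragments from transiently transfected HepG2 were sized and quantified. Exposure lasted 24 hours; activity in either direction was referenced to DMSO.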

[10] = ATG_TAL_CIS: Attagene CIS-FACTORIAL HepG2 Assay for human TAL Basal Promoter (AID 2282966); conditions: HepG2 Attagene cis-factorial TAL promoter reporter; actives raise or lower the signal;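 note: background control endpoint measuring basal TAL promoter reporter mRNA not a specific factor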
Summary of the method: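 Transiently transfected HepG2 (cis-regulated reporter units), 24 h treatment, mRNA read by fluorescent CE after RT-PCR; bidirectional fit, DMSO baseline.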

[11] = ATG_VDRE_CIS: Attagene CIS-FACTORIAL HepG2 Assay for human Vitamin D Receptor Element (VDRE) (AID 2282968); conditions: HepG2 VDRE cis-reporter transcription, actives raise or lower the signal
Summary of the method: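 Steps: transfect HepG2 with multiple reporter transcription units; dose chemicals 24 h; isolate RNA; RT-PCR; label with 6-FAM primer extension; HpaI digest; capillary electrophoresis. Curves fitted both directions against DMSO.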

[12] = target: X-box-binding protein 1 (Homo sapiens) (UniProt P17861); experiment: ATG_Xbp1_CIS: Attagene CIS-FACTORIAL HepG2 Assay for human X-box Binding Protein 1 (XBP1) (AID 2282972); conditions: HepG2 XBP1 cis-element reporter, Attagene multiplex; actives raise or lower the signal
Summary of the method: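 Read-out: fluorescent reporter mRNA fragments resolved by capillary electrophoresis after RT-PCR. Human HepG2 liver cells carried transfected cis-promoter reporter units and were exposed to chemicals for 24 hours. Gain or loss of signal fitted relative to DMSO baseline.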

[13] = ATG_M_19_TRANS: Attagene TRANS-FACTORIAL HepG2 Assay for M19 Transcription Factor (Internal Marker) (AID 2282974; active = hit-call score of the fitted dose curve at least 0.9, where 1 is the maximum); conditions: HepG2 Attagene TRANS-FACTORIAL M19 internal marker reporter
Summary of the method: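 Multiplexed TRANS format: HepG2 liver cells bearing transient GAL4-UAS reporter units, chemical treatment 24 h, reporter transcripts quantified by RT-PCR plus capillary electrophoresis. DMSO defines baseline.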

[14] = ATG_GAL4_TRANS: Attagene TRANS-FACTORIAL HepG2 Assay for GAL4 (Internal Marker) (AID 2282976; active = hit-call score of the fitted dose curve at least 0.9, where 1 is the maximum); conditions: HepG2 Attagene TRANS GAL4 internal marker reporter
Summary of the method: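 HepG2 cells transiently transfected with multiplexed GAL4-UAS reporter constructs were dosed for 24 h. Reporter mRNA was measured by RT-PCR, 6-FAM primer extension, HpaI digestion and capillary electrophoresis, and gain of signal was fitted relative to DMSO.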

[15] = ATG_TGFb_CIS: Attagene CIS-FACTORIAL HepG2 Assay for human Transforming Growth Factor (TGF) (AID 2282967); conditions: HepG2 Attagene CIS TGFb reporter, mRNA transcription; actives raise or lower the signal
Summary of the method: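 Transient MRTU transfection of HepG2 (FuGene 6). Dose 24 h. TriZol RNA, oligo(dT) RT, PCR, 6-FAM primer extension, HpaI cut, CE. Bidirectional fit, DMSO = baseline.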

[16] = target: Estrogen-related receptor gamma (Homo sapiens) (UniProt P62508); experiment: ATG_ERRg_TRANS: Attagene TRANS-FACTORIAL HepG2 Assay for human Estrogen-Related Receptor gamma (ERRg) (AID 2282977; active = hit-call score of the fitted dose curve at least 0.9, where 1 is the maximum;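 note: hits increase reporter signal over DMSO so potencies reflect activators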); conditions: HepG2 Attagene TRANS reporter, ERRg transactivation
Summary of the method: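 Exogenous NR-Gal4 chimera activity measured as reporter transcript induction after 24 h in transiently transfected HepG2 cells. RNA reverse-transcribed, PCR-amplified, 6-FAM-labelled and resolved by capillary electrophoresis; increase over DMSO baseline.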

[17] = ATG_TA_CIS: Attagene CIS-FACTORIAL HepG2 Assay for human TA Basal Promoter (AID 2282964); conditions: HepG2 Attagene CIS-factorial TA basal promoter reporter; actives raise or lower the signal
Summary of the method: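 Read-out: fluorescent reporter-transcript fragments resolved by capillary electrophoresis after RT-PCR and HpaI digestion. Source: HepG2 cells carrying transiently transfected multi-reporter cis constructs, treated 24 h. Endpoint fitted bidirectionally relative to DMSO.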

[18] = target: Estrogen receptor (Homo sapiens) (UniProt P03372); experiment: ATG_ERa_TRANS: Attagene TRANS-FACTORIAL HepG2 Assay for human Estrogen Receptor alpha (ERa) (AID 2282970; active = hit-call score of the fitted dose curve at least 0.9, where 1 is the maximum); conditions: HepG2 Attagene TRANS ERa GAL4 reporter, mRNA
Summary of the method: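 One of 30 multiplexed endpoints from a HepG2 TRANS system, this one reports ERa-Gal4-driven reporter mRNA. Transcripts were quantified 24 hours post-dosing by fluorescent RT-PCR and capillary electrophoresis, with activity scored as induction over DMSO.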

[19] = target: Nuclear receptor subfamily 1 group I member 3 (Homo sapiens) (UniProt Q14994); experiment: ATG_CAR_TRANS: Attagene TRANS-FACTORIAL HepG2 Assay for human Constitutive Androstane Receptor (CAR) (AID 2282969; active = hit-call score of the fitted dose curve at least 0.9, where 1 is the maximum;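 note: activators raise reporter mRNA above DMSO so AC50 marks induction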); conditions: HepG2 Attagene TRANS-FACTORIAL CAR reporter
Summary of the method: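 Steps: transient transfection of HepG2 with multiple GAL4-UAS reporter units; 24 h compound incubation; RNA isolation, RT-PCR, 6-FAM primer extension, HpaI digest; capillary electrophoresis. Gain-of-signal relative to DMSO negative control.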

[20] = target: Steroid hormone receptor ERR1 (Homo sapiens) (UniProt P11474); experiment: ATG_ERRa_TRANS: Attagene TRANS-FACTORIAL HepG2 Assay for human Estrogen-Related Receptor alpha (ERRa) (AID 2282971; active = hit-call score of the fitted dose curve at least 0.9, where 1 is the maximum); conditions: HepG2 Attagene TRANS reporter, ERRa transactivation
Summary of the method: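 HepG2 cells transiently transfected with multiplexed GAL4-UAS reporter units reading chimeric ERRa-Gal4 activity; 24 h compound exposure. Reporter mRNA measured by RT-PCR, 6-FAM labelling, HpaI digest and capillary electrophoresis; gain of signal fitted versus DMSO baseline.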

Measured: AC50

Sequence of Paired box protein Pax-6 (Homo sapiens) (P26367 whole entry, looked up): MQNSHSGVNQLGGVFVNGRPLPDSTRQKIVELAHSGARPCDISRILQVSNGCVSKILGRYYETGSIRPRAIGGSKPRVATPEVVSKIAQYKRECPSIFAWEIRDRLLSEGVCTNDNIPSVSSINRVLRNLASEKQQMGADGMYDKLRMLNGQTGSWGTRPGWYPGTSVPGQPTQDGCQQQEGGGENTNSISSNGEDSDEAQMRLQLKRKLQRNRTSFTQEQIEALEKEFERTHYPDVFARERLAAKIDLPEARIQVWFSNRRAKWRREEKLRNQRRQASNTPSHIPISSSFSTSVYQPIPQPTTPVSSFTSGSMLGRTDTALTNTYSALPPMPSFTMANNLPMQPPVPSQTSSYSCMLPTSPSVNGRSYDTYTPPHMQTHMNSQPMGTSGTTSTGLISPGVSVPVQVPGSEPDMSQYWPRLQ
Sequence of Signal transducer and activator of transcription 3 (Homo sapiens) (P40763 whole entry, looked up): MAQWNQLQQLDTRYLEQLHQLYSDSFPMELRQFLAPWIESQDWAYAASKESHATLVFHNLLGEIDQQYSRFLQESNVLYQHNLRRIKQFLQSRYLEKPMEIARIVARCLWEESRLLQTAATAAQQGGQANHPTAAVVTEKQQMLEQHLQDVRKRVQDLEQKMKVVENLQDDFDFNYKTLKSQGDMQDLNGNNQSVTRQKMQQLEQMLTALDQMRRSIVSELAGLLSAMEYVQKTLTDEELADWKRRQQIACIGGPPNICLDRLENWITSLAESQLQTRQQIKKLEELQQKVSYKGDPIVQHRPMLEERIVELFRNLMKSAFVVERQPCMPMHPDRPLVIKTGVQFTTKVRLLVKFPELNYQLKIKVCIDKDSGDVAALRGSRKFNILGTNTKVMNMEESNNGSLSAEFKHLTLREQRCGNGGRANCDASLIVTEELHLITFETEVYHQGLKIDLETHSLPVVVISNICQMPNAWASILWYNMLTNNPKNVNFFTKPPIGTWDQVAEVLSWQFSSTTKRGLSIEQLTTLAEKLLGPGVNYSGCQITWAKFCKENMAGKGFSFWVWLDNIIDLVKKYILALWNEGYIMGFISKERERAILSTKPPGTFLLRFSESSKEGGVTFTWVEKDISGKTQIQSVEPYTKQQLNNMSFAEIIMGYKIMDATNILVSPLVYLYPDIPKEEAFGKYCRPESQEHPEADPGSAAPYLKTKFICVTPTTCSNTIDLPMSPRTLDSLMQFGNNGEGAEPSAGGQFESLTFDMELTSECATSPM
Sequence of Transcription factor Sp1 (Homo sapiens) (P08047 whole entry, looked up): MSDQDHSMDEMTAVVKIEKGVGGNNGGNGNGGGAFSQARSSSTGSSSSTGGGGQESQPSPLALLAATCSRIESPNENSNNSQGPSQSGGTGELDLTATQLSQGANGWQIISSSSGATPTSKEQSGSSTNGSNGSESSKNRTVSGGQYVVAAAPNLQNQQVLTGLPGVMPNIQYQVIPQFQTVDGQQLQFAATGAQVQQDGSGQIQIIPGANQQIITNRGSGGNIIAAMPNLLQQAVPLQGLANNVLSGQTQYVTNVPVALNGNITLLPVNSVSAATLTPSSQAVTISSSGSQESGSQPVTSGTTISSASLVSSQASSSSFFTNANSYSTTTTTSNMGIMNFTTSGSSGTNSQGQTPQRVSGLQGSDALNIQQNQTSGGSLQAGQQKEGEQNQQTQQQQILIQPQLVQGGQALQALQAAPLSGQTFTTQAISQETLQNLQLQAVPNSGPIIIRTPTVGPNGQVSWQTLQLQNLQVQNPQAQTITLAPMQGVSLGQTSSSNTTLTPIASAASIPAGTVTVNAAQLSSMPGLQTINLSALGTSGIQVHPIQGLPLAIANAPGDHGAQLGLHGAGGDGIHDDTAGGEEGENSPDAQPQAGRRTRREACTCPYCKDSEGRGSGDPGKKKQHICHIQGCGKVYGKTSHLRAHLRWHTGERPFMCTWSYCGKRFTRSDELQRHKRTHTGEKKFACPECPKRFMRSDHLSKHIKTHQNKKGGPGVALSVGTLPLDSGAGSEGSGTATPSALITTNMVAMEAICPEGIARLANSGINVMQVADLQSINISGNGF
Sequence of Estrogen-related receptor gamma (Homo sapiens) (P62508 whole entry, looked up, the tested form may be a part): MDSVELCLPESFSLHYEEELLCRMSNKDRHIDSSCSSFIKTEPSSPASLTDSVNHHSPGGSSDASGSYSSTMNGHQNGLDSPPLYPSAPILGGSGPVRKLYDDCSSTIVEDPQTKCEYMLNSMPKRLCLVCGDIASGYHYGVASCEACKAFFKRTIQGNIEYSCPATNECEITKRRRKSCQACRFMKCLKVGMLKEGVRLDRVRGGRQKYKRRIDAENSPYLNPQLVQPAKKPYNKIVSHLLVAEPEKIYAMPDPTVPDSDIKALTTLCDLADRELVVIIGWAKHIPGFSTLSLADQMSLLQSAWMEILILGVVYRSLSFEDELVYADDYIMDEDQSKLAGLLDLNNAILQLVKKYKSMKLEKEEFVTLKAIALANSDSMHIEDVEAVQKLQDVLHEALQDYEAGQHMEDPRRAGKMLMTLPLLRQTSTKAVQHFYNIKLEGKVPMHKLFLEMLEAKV
Sequence of Estrogen receptor (Homo sapiens) (P03372 whole entry, looked up, the tested form may be a part): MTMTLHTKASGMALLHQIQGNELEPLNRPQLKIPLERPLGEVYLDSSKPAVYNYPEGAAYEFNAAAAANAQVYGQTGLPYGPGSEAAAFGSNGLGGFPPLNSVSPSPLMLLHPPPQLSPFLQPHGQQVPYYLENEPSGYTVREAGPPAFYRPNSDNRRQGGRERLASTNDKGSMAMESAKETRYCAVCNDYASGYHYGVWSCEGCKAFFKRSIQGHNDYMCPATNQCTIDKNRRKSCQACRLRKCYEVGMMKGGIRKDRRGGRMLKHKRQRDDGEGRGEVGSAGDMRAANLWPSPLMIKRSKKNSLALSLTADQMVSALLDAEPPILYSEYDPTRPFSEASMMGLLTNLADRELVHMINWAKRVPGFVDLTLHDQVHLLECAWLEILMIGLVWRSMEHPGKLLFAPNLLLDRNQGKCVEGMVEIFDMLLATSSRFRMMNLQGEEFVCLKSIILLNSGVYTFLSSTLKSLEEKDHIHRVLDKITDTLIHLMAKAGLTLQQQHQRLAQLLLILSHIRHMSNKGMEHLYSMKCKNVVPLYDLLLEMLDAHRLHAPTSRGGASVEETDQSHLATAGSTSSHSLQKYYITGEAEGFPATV
Sequence of X-box-binding protein 1 (Homo sapiens) (P17861 whole entry, looked up, the tested form may be a part): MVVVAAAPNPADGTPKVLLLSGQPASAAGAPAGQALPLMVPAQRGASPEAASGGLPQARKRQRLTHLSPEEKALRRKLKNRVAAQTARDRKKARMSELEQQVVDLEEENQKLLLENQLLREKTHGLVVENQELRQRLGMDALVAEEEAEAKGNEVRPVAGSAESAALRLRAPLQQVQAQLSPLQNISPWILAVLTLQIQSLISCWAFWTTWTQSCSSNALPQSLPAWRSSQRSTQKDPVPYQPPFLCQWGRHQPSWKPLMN
Sequence of Nuclear receptor subfamily 1 group I member 3 (Homo sapiens) (Q14994 whole entry, looked up, the tested form may be a part): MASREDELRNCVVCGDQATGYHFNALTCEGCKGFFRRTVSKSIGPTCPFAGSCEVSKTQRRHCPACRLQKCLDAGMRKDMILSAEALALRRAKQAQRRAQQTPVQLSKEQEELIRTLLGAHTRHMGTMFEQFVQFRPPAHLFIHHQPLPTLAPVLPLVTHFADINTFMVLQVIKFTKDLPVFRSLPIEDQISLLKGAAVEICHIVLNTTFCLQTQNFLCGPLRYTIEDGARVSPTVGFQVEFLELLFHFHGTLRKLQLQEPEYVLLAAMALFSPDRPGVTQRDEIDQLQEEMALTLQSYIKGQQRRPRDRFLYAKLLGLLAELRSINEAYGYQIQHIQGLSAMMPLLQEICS
Sequence of Steroid hormone receptor ERR1 (Homo sapiens) (P11474 whole entry, looked up, the tested form may be a part): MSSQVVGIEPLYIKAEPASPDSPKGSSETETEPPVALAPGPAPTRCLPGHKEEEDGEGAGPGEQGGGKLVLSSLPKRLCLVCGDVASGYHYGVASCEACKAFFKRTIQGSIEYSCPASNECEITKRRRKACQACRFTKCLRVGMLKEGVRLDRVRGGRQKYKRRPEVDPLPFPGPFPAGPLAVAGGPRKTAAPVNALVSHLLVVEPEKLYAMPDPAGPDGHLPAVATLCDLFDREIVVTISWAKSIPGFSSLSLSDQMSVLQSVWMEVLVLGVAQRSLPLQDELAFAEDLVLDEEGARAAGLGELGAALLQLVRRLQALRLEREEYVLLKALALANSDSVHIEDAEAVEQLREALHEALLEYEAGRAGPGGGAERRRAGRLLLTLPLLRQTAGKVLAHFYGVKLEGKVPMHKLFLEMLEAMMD

CC1=NN(c2cc(S(=O)(=O)O)ccc2Cl)C(=O)C1N=Nc1ccccc1 (stereo not drawn)
not listed: [15] | [16] | [17] | [18] | [19] | [20]
inactive: all other assays above

CC1(C)S[C@@H]2[C@H](NC(=O)COc3ccccc3)C(=O)N2[C@H]1C(=O)O
active: [2] 4.35 µM
not listed: [13] | [14] | [17] | [18] | [19] | [20]
inactive: all other assays above

CCCNC(=O)NS(=O)(=O)c1ccc(Cl)cc1
not listed: [7] | [16] | [19] | [20]
inactive: all other assays above

CC(=O)OCCC1CCCCC1
active: [2] 31.8 µM
not listed: [7] | [14] | [16] | [20]
inactive: all other assays above

C=CC(=O)OCC(Br)CBr (stereo not drawn)
active: [1] 34.5 µM | [8] 121 µM | [9] 44.2 µM | [15] 0.39 µM | [11] 26.3 µM | [18] 100 µM
not listed: [7] | [14] | [16] | [19] | [20]
inactive: all other assays above

CC=CCO
active: [2] 26.8 µM
not listed: [8] | [13] | [14] | [16] | [18] | [19] | [20]
inactive: all other assays above

C1=Cc2ccccc2C1
active: [2] 9.16 µM | [18] 65.8 µM
not listed: [7] | [13] | [20]
inactive: all other assays above

CCC(C)C=O (stereo not drawn)
not listed: [14] | [16] | [17] | [18] | [19] | [20]
inactive: all other assays above

C(=CC=Nc1ccccc1)C=CNc1ccccc1
active: [2] 32.3 µM
not listed: [13] | [16] | [17] | [20]
inactive: all other assays above

CC(C)=CCCC(C)C=O (stereo not drawn)
active: [2] 8.29 µM | [11] 32 µM
not listed: [14] | [16] | [17] | [20]
inactive: all other assays above

O=C(O)CCCCCCCCCC(=O)O
active: [18] 22.7 µM
not listed: [8] | [13] | [19]
inactive: all other assays above

C[Si](C)(CCCN)O[Si](C)(C)CCCN
active: [7] 54.5 µM
not listed: [13] | [16] | [17] | [18] | [19] | [20]
inactive: all other assays above

CCCc1ccc(OC)cc1
not listed: [8] | [16] | [19] | [20]
inactive: all other assays above
